Assay outcomes deposited in PubChem BioAssay by several laboratories.
RTF Ca sens inh: cardiac RTF calcium desensitization. inhibition, % at 7.15 µM. IANBD-labeled cardiac RTF, Ca2+ fluorescence. 340,000 compounds, 0.12% hits. AID 493244. P19429+P45379;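 active = inhibition above the mean inhibition of all tested compounds plus 3 SD, cut at about 17% in these data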;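 also: assay run at fixed EC70 calcium of 1.6 mM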
cardiac RTF act: increases calcium sensitivity of human cardiac regulated thin filaments | activation, % at 7.2 µM | 340,000 compounds, 0.24% hits | IANBD-labeled TnC RTF fluorescence at EC20 calcium; 0% EC20 calcium, 100% full calcium | AID 493008 | P19429+P45379;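 active = activation above the mean over all tested compounds plus 3 SD, cut at about 30% in these data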;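 also: rise in fluorescence read as greater calcium sensitivity of cardiac thin filaments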
LANA DNA inh: inhibitors of KSHV LANA C-terminal domain DNA binding | MBP-C-LANA/FAM-LBS DNA binding, fluorescence polarization | AID 504423 | 340,000 compounds, 0.078% hits | inhibition, % at 9 µM;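 active = highest replicate inhibition at or above 60% at 9 µM, even if other replicates fall short; inactive = all replicates below 60% inhibition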
Keap1 Nrf2 FP: disrupts human Keap1 binding to Nrf2 peptide; 340,000 compounds, 0.15% hits; Keap1 Kelch-Nrf2 peptide fluorescence polarization, 1536-well; Q14145; inhibition, % at 9.4 µM; in the data active = inhibition above about 12%;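 also: human Keap1 Kelch domain with fluorescein labeled Nrf2 9mer peptide probe; higher means more block of Keap1 binding to Nrf2 peptide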
LANA-H2A inh: blocks KSHV LANA binding to histone H2A/H2B. Q9QR71. inhibition, % (concentration not given with the values). 320,000 compounds, 0.6% hits. cell-free LANA-H2A/H2B peptide, fluorescence polarization. AID 2629; in the data active = inhibition mostly above about 10%, no sharp cut-off; inactive = mostly below about 6.7%
Target sequence (Q9QR71 whole entry, looked up): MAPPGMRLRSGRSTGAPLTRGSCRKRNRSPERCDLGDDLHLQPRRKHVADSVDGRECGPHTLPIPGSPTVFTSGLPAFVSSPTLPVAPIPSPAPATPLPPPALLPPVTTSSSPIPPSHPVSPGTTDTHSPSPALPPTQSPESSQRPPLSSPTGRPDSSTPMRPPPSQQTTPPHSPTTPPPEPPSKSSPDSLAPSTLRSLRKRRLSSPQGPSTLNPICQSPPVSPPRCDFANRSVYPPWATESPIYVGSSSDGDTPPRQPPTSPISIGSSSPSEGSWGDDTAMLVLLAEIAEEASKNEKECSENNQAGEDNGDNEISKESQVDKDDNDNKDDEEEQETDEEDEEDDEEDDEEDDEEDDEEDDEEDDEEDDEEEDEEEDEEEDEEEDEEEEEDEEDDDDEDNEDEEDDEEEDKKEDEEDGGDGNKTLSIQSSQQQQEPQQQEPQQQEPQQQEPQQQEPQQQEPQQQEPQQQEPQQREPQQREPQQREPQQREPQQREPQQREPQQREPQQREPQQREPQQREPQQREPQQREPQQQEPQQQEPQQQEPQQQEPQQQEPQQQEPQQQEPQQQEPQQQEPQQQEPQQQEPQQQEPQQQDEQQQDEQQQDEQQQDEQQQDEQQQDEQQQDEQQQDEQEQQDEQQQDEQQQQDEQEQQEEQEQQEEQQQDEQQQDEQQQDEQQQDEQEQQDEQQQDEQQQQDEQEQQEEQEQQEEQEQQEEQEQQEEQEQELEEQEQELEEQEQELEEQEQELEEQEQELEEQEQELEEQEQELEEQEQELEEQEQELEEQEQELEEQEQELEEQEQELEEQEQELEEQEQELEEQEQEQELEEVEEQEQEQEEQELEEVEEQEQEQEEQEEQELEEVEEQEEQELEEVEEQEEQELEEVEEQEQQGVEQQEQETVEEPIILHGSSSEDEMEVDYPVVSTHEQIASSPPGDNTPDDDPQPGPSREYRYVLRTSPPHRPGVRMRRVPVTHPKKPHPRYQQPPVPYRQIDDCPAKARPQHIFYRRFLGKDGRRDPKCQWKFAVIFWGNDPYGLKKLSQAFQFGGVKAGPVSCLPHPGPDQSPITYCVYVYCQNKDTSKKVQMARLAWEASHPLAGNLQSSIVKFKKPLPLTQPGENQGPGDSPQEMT
RTF Ca inh conf: confirmation of inhibitors of cardiac thin filament calcium sensitivity | shares compounds with RTF Ca sens inh | reconstituted cardiac thin filaments, calcium sensitivity fluorescence | inhibition, % at 7.15 µM | 360 compounds, 8% hits | AID 504635; in the data active = inhibition above about 18%
A number is an active result; ! = a repeat was not active. In the library only some 0.98% were active in any assay of this set; here they are far more common.

Screening O=c1cc2oc3cc(O)c(O)cc3c(-c3ccccc3[N+](=O)[O-])c-2cc1O returned RTF Ca sens inh 29, cardiac RTF act inactive, LANA DNA inh inactive, Keap1 Nrf2 FP inactive, LANA-H2A inh inactive and RTF Ca inh conf 56.
Screening Nc1c(S(=O)(=O)c2cccs2)c2nc3ccccc3nc2n1/N=C/c1cccc(O)c1 returned RTF Ca sens inh 20, cardiac RTF act inactive, LANA DNA inh inactive, Keap1 Nrf2 FP inactive, LANA-H2A inh inactive and RTF Ca inh conf inactive.
O=[N+]([O-])c1cccnc1Oc1ccc(F)cc1F was read as RTF Ca sens inh inactive, cardiac RTF act inactive, LANA DNA inh inactive, Keap1 Nrf2 FP inactive and LANA-H2A inh inactive.
O=C(O)c1ccc(-n2cccc2/C=C2/SC(=O)N(CC(=O)N3CCCC3)C2=O)cc1 was read as RTF Ca sens inh 26, cardiac RTF act inactive, LANA DNA inh 64, Keap1 Nrf2 FP inactive, LANA-H2A inh inactive and RTF Ca inh conf inactive.
NC(=O)c1ccc(NC(=O)C2CC(=O)N(c3ccc4c(c3)OCCO4)C2)cc1 (configuration not stated) was read as RTF Ca sens inh inactive, cardiac RTF act inactive, LANA DNA inh inactive, Keap1 Nrf2 FP inactive and LANA-H2A inh inactive.
Screening COc1ccc(C2NC(=O)CCC2[N+](=O)[O-])c(OC)c1OC (configuration not stated) returned RTF Ca sens inh inactive, cardiac RTF act inactive, LANA DNA inh inactive, Keap1 Nrf2 FP inactive and LANA-H2A inh inactive.
CCCCN(C(=O)Cc1ccc2c(c1)OCCO2)c1c(N)n(CCC)c(=O)[nH]c1=O was read as RTF Ca sens inh inactive, cardiac RTF act inactive, LANA DNA inh inactive, Keap1 Nrf2 FP inactive and LANA-H2A inh inactive.
Screening Cn1c(/C(C#N)=C/c2cccc(O)c2)nc2ccccc21 returned RTF Ca sens inh inactive, cardiac RTF act inactive, LANA DNA inh inactive, Keap1 Nrf2 FP inactive and LANA-H2A inh inactive.
`Nc1c(C(=O)NC2CC2)sc2nc3c(c(-c4ccco4)c12)CC/C3=C/c1ccco1` gave RTF Ca sens inh 31, cardiac RTF act inactive, LANA DNA inh inactive, Keap1 Nrf2 FP inactive, LANA-H2A inh inactive and RTF Ca inh conf 98.
For Cc1ccccc1C(=O)N/N=C1/SCC(=O)N1Cc1ccccc1 the results were RTF Ca sens inh 18, cardiac RTF act inactive, LANA DNA inh inactive, Keap1 Nrf2 FP inactive, LANA-H2A inh inactive and RTF Ca inh conf inactive.
Nc1ncnc2oc(-c3ccco3)c(-c3ccco3)c12 was read as RTF Ca sens inh 58, cardiac RTF act inactive, LANA DNA inh inactive, Keap1 Nrf2 FP inactive, LANA-H2A inh inactive and RTF Ca inh conf inactive.
Screening CC(=O)c1ccc(N2CCN(C(=O)C(=O)c3cn(CC(=O)N4CCCCCC4)c4ccccc34)CC2)cc1 returned RTF Ca sens inh inactive, cardiac RTF act inactive, LANA DNA inh inactive, Keap1 Nrf2 FP inactive and LANA-H2A inh inactive.
For CCOC(=O)C1CCN(C(=O)c2cc(CN3C(=O)c4ccccc4C3=O)ccc2OCC)CC1 the results were RTF Ca sens inh inactive, cardiac RTF act inactive, LANA DNA inh inactive, Keap1 Nrf2 FP inactive and LANA-H2A inh inactive.
`Cc1nc2ccccc2c(C)c1CC(=O)N(C)CC(=O)Nc1cccc(F)c1` gave RTF Ca sens inh inactive, cardiac RTF act inactive, LANA DNA inh inactive, Keap1 Nrf2 FP inactive and LANA-H2A inh inactive.
Screening O=C(O)c1ccccc1NS(=O)(=O)c1ccc(NN=Cc2ccc(F)cc2)c([N+](=O)[O-])c1 returned RTF Ca sens inh inactive, cardiac RTF act inactive, LANA DNA inh inactive, Keap1 Nrf2 FP inactive and LANA-H2A inh inactive.
`Fc1ccc([C@@H]2CCNC[C@H]2COc2ccc3c(c2)OCO3)cc1` gave RTF Ca sens inh 20!, cardiac RTF act inactive, LANA DNA inh inactive, Keap1 Nrf2 FP inactive, LANA-H2A inh inactive and RTF Ca inh conf inactive.
Fc1ccc(C2Nc3cccc4cccc(c34)N2)cc1 was read as RTF Ca sens inh inactive, cardiac RTF act inactive, LANA DNA inh inactive, Keap1 Nrf2 FP inactive and LANA-H2A inh inactive.
COc1cc(/C=N/NC(=O)c2c(C)nnn2-c2nonc2N)ccc1O was read as RTF Ca sens inh 17, cardiac RTF act inactive, LANA DNA inh inactive, Keap1 Nrf2 FP inactive, LANA-H2A inh inactive and RTF Ca inh conf inactive.
COc1ccc(-c2nnc(SCc3c(C)noc3C)o2)cc1 was read as RTF Ca sens inh 18, cardiac RTF act inactive, LANA DNA inh inactive, Keap1 Nrf2 FP inactive, LANA-H2A inh inactive and RTF Ca inh conf inactive.
For CCOc1ccc(N(CC)C(=O)c2cn(CC)c(=O)c3cc(OC)c(OC)cc23)cc1 the results were RTF Ca sens inh inactive, cardiac RTF act inactive, LANA DNA inh inactive, Keap1 Nrf2 FP inactive and LANA-H2A inh inactive.
For CN(NC(=O)COc1ccccc1)C1=NS(=O)(=O)c2ccccc21 the results were RTF Ca sens inh 30, cardiac RTF act inactive, LANA DNA inh inactive, LANA-H2A inh inactive and RTF Ca inh conf inactive.
Screening O=C(NN=C1CCCCCC1)c1ccc(Cl)s1 returned RTF Ca sens inh inactive, cardiac RTF act inactive, LANA DNA inh inactive, Keap1 Nrf2 FP inactive and LANA-H2A inh inactive.
O=C(O)c1cc(O)c2c(c1)[C@@H]([C@H]1c3cc(C(=O)O)cc(O)c3C(=O)c3c(O[C@@H]4O[C@H](CO)[C@@H](O)[C@H](O)[C@H]4O)cccc31)c1cccc(OC3O[C@H](CO)[C@@H](O)[C@H](O)[C@H]3O)c1C2=O (some centres not stated) was read as RTF Ca sens inh 59, cardiac RTF act inactive, LANA DNA inh inactive, Keap1 Nrf2 FP inactive, LANA-H2A inh 19 and RTF Ca inh conf 112.
Screening Nc1nc(-c2ccccc2)c(N=Nc2ccccc2Cl)s1 returned RTF Ca sens inh 22, cardiac RTF act inactive, LANA DNA inh inactive, Keap1 Nrf2 FP inactive, LANA-H2A inh inactive and RTF Ca inh conf inactive.
For O=C(O)c1cc(O)c2c(c1)[C@H]([C@H]1c3cc(C(=O)O)cc(O)c3C(=O)c3c(O[C@@H]4O[C@H](CO)[C@@H](O)[C@H](O)[C@H]4O)cccc31)c1cccc(OC3O[C@H](CO)[C@@H](O)[C@H](O)[C@H]3O)c1C2=O (some centres not stated) the results were RTF Ca sens inh 53, cardiac RTF act inactive, LANA DNA inh inactive, Keap1 Nrf2 FP inactive, LANA-H2A inh inactive and RTF Ca inh conf 102.
`N#Cc1c(F)cccc1N1CCN(Cc2ccc3c(c2)OCO3)CC1` gave RTF Ca sens inh 18, cardiac RTF act inactive, LANA DNA inh inactive, Keap1 Nrf2 FP inactive, LANA-H2A inh inactive and RTF Ca inh conf inactive.
For COc1cccc(-c2cccc(NC(=O)C3CCN(C4CCOCC4)CC3)c2)c1 the results were RTF Ca sens inh inactive, cardiac RTF act inactive, LANA DNA inh inactive and Keap1 Nrf2 FP inactive.
Screening Cc1ccc(NC(=O)c2ccc3c(c2)NC(=O)CS3)nc1 returned RTF Ca sens inh inactive, cardiac RTF act inactive, LANA DNA inh inactive, Keap1 Nrf2 FP inactive and LANA-H2A inh inactive.
`O=C(CN1C(=O)/C(=C\c2ccco2)SC1=S)Nc1ccc(O)cc1C(=O)O` gave RTF Ca sens inh 18, cardiac RTF act inactive, LANA DNA inh 64, Keap1 Nrf2 FP inactive, LANA-H2A inh inactive and RTF Ca inh conf inactive.
`c1ccc(Cc2nnc(-c3ccccc3)o2)cc1` gave RTF Ca sens inh 17, cardiac RTF act inactive, LANA DNA inh inactive, Keap1 Nrf2 FP inactive, LANA-H2A inh inactive and RTF Ca inh conf inactive.
